# Sampled rows, rich in hits. Any-hit rate of the full collection: about 4.6%.
# NLRP3 yeast inh = NALP3 inflammasome inhibitors in reconstituted yeast, primary screen, luminescence, uHTS; Yeast reconstituted NLRP3/ASC/caspase-1, beta-gal luminescence, 24 h; 330,000 compounds, 0.39% hits; inhibition, % at 10 µM;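 active = inhibition of 50% or more; inactive = inhibition below 50%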
# TIM10 inh = growth inhibitors of isogenic TIM10 control yeast, primary screen, counter-screen for tim10-1 yeast inhibitor project, luminescence, uHTS | AID 463195, 2010 | S. cerevisiae TIM10 strain growth, BacTiter-Glo luminescence, 24 h | 330,000 compounds, 1.4% hits | inhibition, % at 10 µM;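 active = inhibition of 40% or more at the single tested concentration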;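 note: wild-type TIM10 isogenic control strain grown at permissive 25 °C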
# tim23-1 inh = growth inhibitors of tim23-1 mutant yeast, primary screen, luminescence, uHTS; S. cerevisiae tim23-1 growth, BacTiter-Glo luminescence, 24 h; inhibition, % at 20 µM; 330,000 compounds, 1.3% hits; AID 463212, 2010;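 active = growth inhibition of the mutant yeast at or above 50%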;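 note: temperature-sensitive mutant grown at 25 °C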
# SKKanGAS inh = S. pyogenes SKKanGAS growth inhibitors in kanamycin, primary screen, streptokinase expression inhibitor project, SKKanGAS strain, BacTiter-Glo luminescence; 300,000 compounds, 1.3% hits; 6 h; inhibition, % at 7.5 µM;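 active = mean replicate score, as percent of positive control median, at least 50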;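 note: strain carries kanamycin resistance gene driven by streptokinase promoter and grows in 40 µg/ml kanamycin; loss of luminescence reflects streptokinase promoter inhibition or plain growth inhibition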
# PfHsp90 yeast 2 = growth inhibition of PfHsp90-expressing yeast, primary screen, antimalarial PfHsp90 inhibitor project, S. cerevisiae, BacTiter-Glo luminescence, single point, set 2 | 310,000 compounds, 0.32% hits | BacTiter-Glo ATP, 48 h; yeast lacking PDR1 and PDR3 efflux regulators | inhibition, % at 9.4 µM;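 active = every replicate shows inhibition above about 80%, whatever the replicate mean, limit read from the data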
# tim10-1 inh = growth inhibitors of tim10-1 mutant yeast, primary screen, luminescence, uHTS; AID 463190, 2010; 330,000 compounds, 2.2% hits; inhibition, % at 20 µM; S. cerevisiae tim10-1 ts strain growth, BacTiter-Glo, 24 h;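 active = inhibition of at least 40%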;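 note: mutant grown at 25 °C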
# A number is an active result; 0 = inactive; - = no result shown; ! = repeats disagree.
SMILES,NLRP3 yeast inh,TIM10 inh,tim23-1 inh,SKKanGAS inh,PfHsp90 yeast 2,tim10-1 inh
Cc1ccc(S(=O)(=O)CCC(=O)Nc2ccccc2Br)cc1,0,0,0,0,0,0
CCCNC(=O)Nc1nc2ccccc2s1,0,0,0,0,0,0
CC(NS(=O)(=O)OCC(Cl)(Cl)Cl)c1ccc(C(C)(C)C)cc1 (centres undefined),-,-,-,93,0,-
O=C(CCCn1nnnc1CN1CCOCC1)N1CCC(c2ccc(F)cc2)C1 (centres undefined),0,0,0,0,0,0
CN(C)c1ccnc2c[cH-]cc12.[Fe].c1ccc(-[c-]2[c-](-c3ccccc3)[c-](-c3ccccc3)[c-](-c3ccccc3)[c-]2-c2ccccc2)cc1 (centres undefined),0,0,0,86,0,0
CC(Oc1ccc(Cl)cc1Cl)c1nc(-c2ccc(NC(=O)c3ccco3)cc2)no1 (centres undefined),0,0,0,54.0,0,0
O/N=C(\CN1CCCCC1)c1ccccc1,0,0,0,0,0,0
NC(=O)c1ccc(NC(=O)CS(=O)(=O)c2cn(CC(=O)N3CCCCC3)c3ccccc23)cc1,0,0,0,0,0,0
Cn1cc([C@@H]2C[C@H]3CN(C4CCCC4)C(=O)[C@]34CCCN24)c(-c2ccccc2)n1,0,0,0,0,0,0
Cc1cccc(C)c1NC(=O)C[N+](C)(C)CC(O)COc1cccc2ccccc12 (centres undefined),0,0,0,0,0,0
CS/C(N)=N/N=C/c1cc(C)ccc1O,0,0,0,0,0,0
CCCCCCOc1ccc(N2C(=O)CC(N3CCC(C(=O)OCC)CC3)C2=O)cc1 (centres undefined),0,0,0,0,106.4,0
O=C(Nc1ccccc1)Nc1ccno1,0,0,0,0,0,0
C[C@H](NC(=O)c1nc[nH]c1C(=O)N[C@@H](Cc1ccccc1)C(=O)OC(C)(C)C)c1ccccc1,0,0,0,54,0,0
Oc1cccc(NC(=S)Nc2ccc(SC(F)F)cc2)c1,0,0,0,0,0,0
CCOC(=O)N1CCN(S(=O)(=O)c2ccc(C(=O)NNc3nc4c(C)cc(C)cc4s3)cc2)CC1,0,0,0,0,-,0
Cn1cccc1Cc1nnc(SCC(=O)N2CCc3ccccc32)n1-c1ccc(F)cc1,0,0,0,0,0,0
O=c1cc(N2CCCCC2)c(-c2ccccc2)nn1Cc1ccc(Cl)cc1Cl,0,0,0,105.0,0,0
COc1ccccc1NC(=O)c1ccccc1C(=O)Nc1ccccc1OC,0,0,0,0,0,0
CSCCC(NC(=O)c1cccc(C)c1)C(=O)OCC(=O)Nc1c(C)nn(-c2ccccc2)c1C (centres undefined),0,0,0,0,0,0
CC(C)(C)c1csc(NNC(=O)c2ccc(Br)cc2)n1,0,0,0,61,0,0
O=S(=O)(Nc1cc(Sc2cccc3cccnc23)c(O)c2ccccc12)c1ccccc1,-,-,-,91.4,-,-
S=c1[nH]nc(-c2cc(-c3ccccc3)n[nH]2)n1/N=C/c1c(Cl)cccc1Cl,0,0,0,61,0,0
NC(=O)c1ccccc1N1CCCCC1,0,0,0,0,0,0
O=C(Nc1nc(N2C(=O)c3ccccc3C2=O)n(-c2ccccc2)n1)c1ccc(Cl)cc1,0,0,0,56,0,0
SMILES,NLRP3 yeast inh,TIM10 inh,tim23-1 inh,SKKanGAS inh,PfHsp90 yeast 2,tim10-1 inh
CCOc1cc(S(=O)(=O)NC2CCCCCC2)ccc1F,0,0,0,0,108,0
CCCc1sc(N/N=C/c2ccccn2)nc1-c1ccc(F)cc1,0,0,0,96,124,0
Cc1[nH]n(-c2ccccc2)c(=O)c1/C=N\NC(=O)C1COc2ccccc2O1 (centres undefined),0,0,0,65,0,0
O=c1c2cc(N3CCOCC3)ccc2[nH]c(=S)n1CCc1ccccc1,0,0,0,83.5,0,0
C[C@H](O)[C@@H]1C(=O)N2CCc3ccc(N4CCOCC4)cc3[C@@H]2C[C@@H]1N(C)C(=O)Nc1ccccc1,-,-,-,-,0,-
Cc1ccc(Cn2c(=N)n(CC(=O)c3ccccc3)c3ccccc32)cc1,0,0,0,0,0,0
CC(=O)Nc1nc2cc3c(cc2s1)OCCO3,0,0,0,0,0,0
CC(C)(C)OC(=O)NCCCC[C@H](NC(=O)c1[nH]cnc1C(=O)Nc1ccc(Cl)cc1)C(=O)OC(C)(C)C,0,0,0,57,0,0
O=c1oc2ccccc2cc1-c1nc(-c2ccccc2)no1,0,0,0,0,0,0
O=C(O)c1cccc2c(-c3ccccc3)c(-c3ccccc3)[nH]c12,0,0,0,59,0,0
CSc1nsc(N/N=C/c2ccccc2)c1C#N,0,0,0,0,0,0
CCCC1CCC(c2ccc(/C(N)=N/O)cc2)CC1 (centres undefined),0,0,0,0,91.5,0
Cc1ccc(NC(=O)CSCC(=O)NC2=NCCS2)cc1,0,0,0,-,0,0
Cc1ccc(NC2=C/C(=N/S(=O)(=O)c3cccs3)c3ccccc3C2=O)cc1,0,0,0,89,0,0
OCCN(CCO)c1ccc(C(c2ccc(Cl)cc2)c2ccc(N(CCO)CCO)cc2Cl)c(Cl)c1,0,0,0,93.5,0,0
O=C(NNC(=O)c1cc(-c2ccc(Cl)cc2Cl)nc2ccccc12)Nc1ccccc1,0,0,0,73.7,0,0
Cc1cc(NC(=O)CSc2nc3cc(C)c(C)cc3cc2C)no1,0,0,0,0,0,0
Cc1ccc(S(=O)(=O)N2CCN(C(=O)COC(=O)CNC(=O)c3ccc(Cl)cc3Cl)CC2)c(C)c1,-,-,-,-,0,-
O=c1c2cc(Cl)ccc2nc(-c2ccc(Cl)c(Cl)c2)n1O,0,0,0,74.5,0,0
Oc1ccc(/C=C/c2cnccn2)cc1,0,0,0,0,0,0
Cc1ccc(C(=O)Nc2cccc(-c3ccc(N4CCOCC4)nn3)c2)cc1,0,0,0,0,-,0
CCCc1[nH]nc2c1C(c1ccccc1OC)C(C#N)=C(N)O2 (centres undefined),0,0,0,0,-,0
O=C(Nc1ccnn1C1CCN(C(=O)c2ccc(F)cc2)CC1)C1CCOC1 (centres undefined),0,0,0,52,0,0
COc1ccc(C(=O)NC(=S)Nc2cccc3cc(O)ccc23)cc1OC,0,0,0,0,0,0
COc1ccc(NC(=S)NC(NC(=O)c2ccc(Cl)cc2Cl)C(Cl)(Cl)Cl)c([N+](=O)[O-])c1 (centres undefined),0,0,0,50,0,0
CN1CC(c2ccc(Cl)c(Cl)c2)[C@@]2(COc3ccccc3C2=O)[C@@]12C(=O)Nc1ccccc12 (some centres undefined),0,0,0,79,0,0
O=C(/C=C/c1c(Cl)nc2ccccn12)Nc1ccc(F)cc1,0,0,0,0,0,0

# High-throughput results (PubChem)
